Measurements from ChEMBL document CHEMBL1157539, “Thousands of chemical starting points for antimalarial lead identification” (Nature, 2010).
In all, about 13,000 compounds were measured (“IFI”: median about 4, highest 2% from about 17 on). Many of the other results were omitted from the sample, so the highest values are more common in it than they were.

assay: GSK_TCMDC: Inhibition Frequency Index (IFI). The number of non-kinase HTS assays where a compound showed > 50 % inhibition, expressed as a percentage of the number of such assays in which the compound was tested; type: functional

Structure (SMILES) | IFI [%]
N=C(N)NC(=O)Nc1ccc(Cl)c(Cl)c1 | 1.52
CCn1c(-c2nonc2N)nc2c(-c3cccc(NC(=O)NCc4ccccc4)c3)ncc(OCCCN)c21 | 12.9
CCn1c(-c2nonc2N)nc2c(-c3cccc(NC(=O)Nc4ccc5c(c4)CCC5)c3)ncc(OCCCN)c21 | 14.8
CN(C)CCNCc1cccc(-c2ccc3c(Nc4cc(O)c(Cl)cc4F)ccnc3c2)c1 | 3.68
Cc1cccc(NC(=O)Nc2cccc(-c3ccc(-c4nc5cc(C(F)(F)F)ccc5[nH]4)cc3)c2)c1 | 6.45
Nc1nc(N)c2c(ccc3c2ccn3Cc2ccc(Cl)cc2)n1 | 13.2
O=c1[nH]ccc2nc(N[C@@H]3CCNC3)nc(Nc3cc(Cl)cc(Cl)c3)c12 | 16.7
NC1=NC2(CCCCC2)N(OCCCCCCC2CCCCC2)C(N)=N1 | 27.6
CC(CNC(=N)c1cccc(C(=N)NCC(C)Oc2cccc(C3CCCCC3)c2)n1)Oc1cccc(C2CCCCC2)c1 (centres undefined) | 17.7
COc1ccc(CC2(c3ccc(F)cc3)N=C(N)N(CCCc3ccc4c(c3)OCO4)C2=O)cc1 (centres undefined) | 6.45
O=C(Nc1ccc([N+](=O)[O-])cc1)Nc1cc(OCC(F)(F)F)cc(OCC(F)(F)F)c1 | 9.6
O=C(Nc1ccc(CCNCc2ccccc2)cc1)Nc1ccc(OC(F)(F)F)cc1 | 0.72
COc1cc(NCCCCNc2ccc(Cl)c(Cl)c2)nc2ccccc12 | 26.5
Cc1nnsc1C(=O)Nc1cccc(-c2cccc(-c3nc4cc(F)ccc4[nH]3)c2)c1 | 6.42
CC(=O)Nc1ccc(C(=O)Nc2cccc(-c3cccc(-c4nc5cc(C(F)(F)F)ccc5[nH]4)c3)c2)cn1 | 3.7
O=C(Cn1c(CCc2cccc(F)c2F)nc(=O)c2ccccc21)N(Cc1ccc(-c2ccc(C(F)(F)F)cc2)cc1)C1CCN(C2=NCCS2)CC1 | 12.5
CCCCOc1ccc(CNCCCCCCNCc2ccc(OCCCC)c3ccccc23)c2ccccc12 | 17.8
CN1CCN(CC2(Nc3nccc(NCCc4cn(C)c5ccccc45)n3)CCCCC2)CC1 | 14.3
COc1cc(C)nc2ccc(NC(=O)Nc3ccc([N+](=O)[O-])cc3C)cc12 | 3.01
Cn1cc(-c2ccnc3[nH]c(-c4cccc(CNC5CCC(O)CC5)c4)cc23)cn1 (centres undefined) | 8.11
COc1ccccc1C1CCN(C2CCC(NC(=O)/C=C/c3ccc(OC(F)(F)F)cc3)CC2)CC1 (centres undefined) | 11.7
Oc1ccc(CCNc2nc(NCCOc3ccccc3-c3ccccc3)nc(N3CCNCC3)n2)cc1 | 20
COc1ccc2c(=NN=Cc3ccccc3Cl)cc(C)[nH]c2c1 | 3.65
CCOc1ccc(C(Cc2ccccc2)NC(=O)c2cccnc2)cc1OCC (centres undefined) | 0.83
Oc1ccc(CCNc2nc(N/N=C/c3ccc(Cl)cc3)nc(N3CCNCC3)n2)cc1 | 0.75
Cc1cc(=O)[nH]c(-n2nc(C)cc2NC(=O)C2(c3ccc(Cl)cc3)CCCC2)n1 | 19.2

Structure (SMILES) | IFI [%]
O=C(/C=C/c1ccc(Cl)c(Cl)c1)NCCCCCN1CCC(c2c[nH]c3c(-c4ccccc4)cccc23)CC1 | 8.09
CCc1c(CCNCCCCCCNC(C)Cc2ccc3c(c2CC)OCO3)ccc(OC)c1OC (centres undefined) | 10.7
COc1cccc(NC(=O)Cn2c(C)c(C#N)c3ccccc32)c1 | 0
O=C(Nc1cccc([N+](=O)[O-])c1)Nc1cccc(C(F)(F)F)c1 | 12.4
CCn1cc(-c2nc(-c3cc(OC)cc(OC)c3)no2)c(=O)c2ccccc21 | 4.35
CN(C)C(CNC(=O)c1cc(-c2ccncc2)c(-c2ccc(NC(=O)Nc3cccc(Cl)c3)cc2)o1)c1ccccc1 (centres undefined) | 8.11
COc1cc(NCCCCCNc2cc(Cl)nc3ccccc23)nc2ccccc12 | 15.8
CCCCCCCN1CC[C@@H](CCCc2ccnc3ccc(OCCCCN/C(N)=N/O)cc23)[C@@H](CC)C1 | 9.66
COc1ccc2c(c1CNCCCCCCNCc1c(OC)ccc3c1CCCC3)CCCC2 | 11.9
CCOC(=O)c1c(-c2ccccc2)nc2c(sc3ccccc32)c1O | 1.48
N#Cc1cc(C(=O)c2cc(Cl)ccc2O)cn(-c2cc(Cl)cc(Cl)c2)c1=O | 17.4
CCOc1ccc2nc3cc([N+](=O)[O-])ccc3c(N)c2c1 | 6.34
CCCOc1ccc(CCNCCCCNCCc2ccc(OCCC)c3ccccc23)c2ccccc12 | 12.5
CCCN(CCC)C(=O)c1cc(C(=O)N[C@@H](Cc2ccccc2)[C@H](O)CNC(C)(C)c2cccc(OC)c2)cc(N2CCCCS2(=O)=O)c1 | 3.62
Cc1cccc2nc(-c3cccc(-c4cccc(NC(=O)COc5ccccc5C(N)=O)c4)c3)[nH]c12 | 6.09
N=C(/N=C(/NCCCCCCN/C(=N\C(=N)Nc1ccc(Cl)cc1)N1CCOCC1)N1CCOCC1)Nc1ccc(Cl)cc1 | 6.72
COc1ccccc1CCNC(=O)c1cnc(N2CCN(c3ccncc3)CC2)c(Cl)c1 | 10.4
COc1ccccc1-c1ccc(C(=O)NCC2CCCN(Cc3cccc(C(F)(F)F)c3)C2)s1 (centres undefined) | 3.7
O=C(Nc1ccc(C(F)(F)F)cc1)c1ccc(S(=O)(=O)NC2CCN(CC3CCCCC3)CC2)cc1 | 2.41
c1ccc(CCNc2ccnc(Nc3ccc4[nH]nnc4c3)n2)cc1 | 3.23
CCn1c(-c2nonc2N)nc2c(-c3cccc(NC(=O)Nc4ccc(Cl)cc4)c3)ncc(OCCCN)c21 | 19.3
CN(C)CCN(C)Cc1ccc(-c2ccc3c(Nc4ccc(F)cc4Cl)ccnc3c2)o1 | 9.86
CC(CN(C)C)C(=O)Nc1ccc(-c2ccc(-c3nc4cc(C(F)(F)F)ccc4[nH]3)cc2)cc1 (centres undefined) | 3.6
COc1cc(NCC(C)CNCc2cn(Cc3ccccc3)c3ccccc23)nc2ccccc12 (centres undefined) | 7.19
CNc1ccc(CNCc2cccc(-c3ccc(-c4nc5cc(C(F)(F)F)ccc5[nH]4)cc3)c2)cc1 | 18.8
N=C(N)NN=Cc1ccccc1OCc1ccccc1Cl | 6.72

Structure (SMILES) | IFI [%]
Cc1cnc(C(=O)Nc2ccc3c(c2)CCCN(Cc2c[nH]c4cnccc24)C3)cn1 | 0
O=C(Nc1ccc(Cl)c(Cl)c1)Nc1cc(C(F)(F)F)ccc1Cl | 5.71
COc1cc(C)cc(CN2CCC(Cc3ccccc3)CC2)c1O | 0.84
Oc1ccc(CCCNc2nc(NCc3cccc4ccccc34)nc(N3CCNCC3)n2)cc1 | 7.69
CCn1c(-c2nonc2N)nc2c(-c3cccc(NC(=O)Nc4ccc(C#N)cc4)c3)ncc(OCCCN)c21 | 15.7
FC(F)(F)c1cccc(CCNc2nccc(NCc3ccc(Cl)cc3Cl)n2)c1 | 25
COc1cccc(C(=O)Nc2ccc(Nc3nc(C)cc(N(C)C)n3)cc2)c1OC | 7.14
CC(C)C[C@H](NC(=O)c1cc2ccccc2s1)C(=O)N[C@H]1CCN(Cc2ccc(OCCCN(C)C)c(Cl)c2)C1 | 17.2
CC(C)(C)OC(=O)Nc1cccc(-c2csc(NC(=N)N)n2)c1 | 4.08
O=C(Nc1ccc(Oc2ccc(OC(F)(F)F)cc2)cc1)c1ccco1 | 5.22
CC(C)CCCC(C)(C)NC[C@@H](O)[C@H](Cc1ccccc1)NC(=O)c1cccc(CCC2CC2)c1 | 22.4
CSc1ccc2ccccc2c1CCNCCCCNCCc1c(SC)ccc2ccccc12 | 17
Cc1cc(N(C)C)nc(Nc2ccc(NS(=O)(=O)c3ccccc3)cc2)n1 | 9.62
CN(C)CC(O)COc1ccc(Nc2ncc([N+](=O)[O-])c(Nc3ccccc3O)n2)cc1 (centres undefined) | 6.21
COc1ccc(CCNCCCCNCCc2ccc(OC)c3ccccc23)c2ccccc12 | 13.9
Cc1ccc2[nH]c3c(NCCN(C)C)ncnc3c2c1 | 0
Cc1cccc2nc(-c3ccc(-c4cccc(NC(=O)Nc5ccc(F)c(F)c5F)c4)cc3)[nH]c12 | 2.91
Cn1nccc1C(=O)NCCNCc1ccc(-c2ccc(-c3nc4cc(F)ccc4[nH]3)cc2)cc1 | 8.91
CN1CCN(c2ccc(Nc3c(C(N)=O)cnc4cc(-c5ccoc5)ccc34)cc2)CC1 | 4.73
Clc1ccc(Nc2nc3nonc3nc2Nc2ccc(Cl)c(Cl)c2)cc1 | 19.4
CC(=NNC(S)=Nc1ccccc1Cl)c1ccccn1 | 6.57
Cc1[nH]c(C)c(-c2csc3ccccc23)c(=O)c1Cl | 0
CC(CNC(=O)[C@H]1CNCCN1C(=O)CCCc1ccccc1)c1ccccc1 (some centres undefined) | 2.84
CC(C)C(C(=O)Nc1ccc2c(c1)OCO2)c1ccc(Cl)cc1 (centres undefined) | 9.18
c1ccc2c(c1)cc(CNCCCN1CCN(CCCNCc3cc4ccccc4c4ccccc34)CC1)c1ccccc12 | 19.4
NCC(NC(=O)c1ccc(-c2c[nH]c3ncccc23)s1)c1ccccc1 (centres undefined) | 16.1

Structure (SMILES) | IFI [%]
CC1(CCN2CCC(c3c[nH]c4cnccc34)CC2)CCCc2c(Br)cccc2C1=O (centres undefined) | 8.51
COc1ccc(CNC(=O)c2cnc3c(O)cccc3c2Nc2cccc(NC(=O)c3ccc(Cl)c(Cl)c3)c2)cc1 | 7.81
NC(=O)CCC(NC(=O)CNC(=O)Nc1cccc(C(F)(F)F)c1)C(=O)O (centres undefined) | 19.9
Cc1ccccc1CN1CCCN(Cc2ccc(C(=O)Nc3ccc(Cl)cc3)cc2)CC1 | 10.2
CCCCNS(=O)(=O)c1ccc(NC(=O)c2cc([N+](=O)[O-])ccc2Cl)cc1 | 5.17
CN1CCC(NCc2cccc(-c3nn(C)c4nc(NC5CCCC5)ncc34)c2)CC1 | 9.09
Cc1ccc(C)c(NC(=O)CC2C(=O)N(c3ccccc3)C(=S)N2Cc2ccco2)c1 (centres undefined) | 0.76
CC(C)(C(=O)Nc1ccc(C2CCC(NCC3CC3)CC2)c(Cl)c1)c1ccc(C(F)(F)F)cc1 (centres undefined) | 25
CN1CCN(Cc2ccc(-c3ccc4ncnc(Nc5ccc(OCc6ccccc6)cc5)c4c3)o2)CC1 | 6.98
O=C(Nc1cccc(C(F)(F)F)c1)Nc1ccc(Cl)c(Cl)c1 | 16.1
CC(=NNC(=N)N)c1ccc2c(c1)Cc1ccccc1-2 | 7.19
CC(Cc1ccc(OCCN2CCN(c3cccc(Cl)c3)CC2)cc1)NCC(O)c1cccc(Cl)c1 (centres undefined) | 16.4
O=[N+]([O-])c1ccc2nc(Nc3ccc(Cl)c(Cl)c3)c(Nc3ccc(Cl)c(Cl)c3)nc2c1 | 2.86
Fc1ccc2[nH]c(-c3cccc(-c4ccc(CN5CCN(c6ccncc6)CC5)cc4)c3)nc2c1 | 5.63
O=C(Nc1ccc(C(F)(F)F)cc1)Nc1cccc([N+](=O)[O-])c1 | 19.1
O=C(Nc1ccc(Br)cc1)c1cc(Br)ccc1NS(=O)(=O)c1cc(C(F)(F)F)cc(C(F)(F)F)c1 | 19.9
Cc1cccc2nc(-c3ccc(-c4cccc(CNCc5ccccc5)c4)s3)[nH]c12 | 4.81
O=C(Nc1ccc(Cl)cc1)c1cccc2nc(C(F)(F)F)[nH]c12 | 21.3
O=c1[nH]ccc2nc(N[C@@H]3CCNC3)nc(Nc3ccc4c(c3)S(=O)(=O)CC4)c12 | 0
Cc1cc(-c2ccc3c(c2)CCN(CCCOc2ccc4c(c2)CCN4C(=O)/C=C/c2ccccc2Cl)CC3)no1 | 10.8
COc1ccc2[nH]ccc(=NN=Cc3ccc(Cl)cc3)c2c1 | 0.74
OCC1CCN(Cc2cccc(-c3ccc(-c4nc5cc(C(F)(F)F)ccc5[nH]4)s3)c2)CC1 | 2
O=C(Nc1cc(C(F)(F)F)cc(C(F)(F)F)c1)Nc1ccc(Cl)c(Cl)c1 | 19.1
O=c1[nH]ccc2nc(N[C@@H]3CCCNC3)nc(Nc3ccc(S(=O)(=O)N4CCOCC4)cc3)c12 | 0
c1ccc(Oc2ccc(Nc3ccnc(Nc4ccc(CN5CCOCC5)cc4)n3)cc2)cc1 | 20.2
Cc1ccc2c(=O)cc(CCc3cccc(F)c3F)n(CC(=O)N(Cc3ccc(-c4ccc(C(F)(F)F)cc4)cc3)C3CCN(C)CC3)c2n1 | 8.51
